# Compounds with a hit are over-represented: about 12% of the library has one in this group of screens.
# Calpain2 inh = inhibitors of pig calpain II, primary screen, biochemical, fluorogenic peptide substrate, 1536-well; purified calpain II, 30 min; inhibition, % at 16 µM; 0.37% of 220,000 active;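 active means inhibition above about 50%, limit read from the data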
# Lmaj promast = Leishmania major promastigote growth inhibition, primary screen; Leishmania major promastigotes, resazurin fluorescence viability; inhibition, % at 10 µM; 9% of 200,000 active; in the data active means inhibition above about 50%;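 further: promastigotes grown with compound for 44 hours at 28 °C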
# Cl transport mod = KCC2 cotransporter modulators, thallium flux, primary screen, cell-based, HEK293 KCC2, FluoZin-2 fluorescence, MLSMR. Solute carrier family 12 member 5 (Homo sapiens), Q9H2X9. KCC2 cells, thallium flux FluoZin-2 fluorescence. B-score of Tl+ flux slope (higher = more flux/activation; lower = inhibition) at 10 µM. 2.2% of 190,000 active;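 active means thallium flux slope and its plate-corrected score both differing from the plate sample mean at a set confidence after two filtering rounds, in either direction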;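 further: slope of fluorescence scaled to starting intensity during 10 to 20 s after thallium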
# WT yeast gro inh = growth inhibition of WT strain, primary screen, mitochondrial fusion inhibitor project, WT and mutant strains, chemical genetic | mitochondrial fusion phenotypic screen | inhibition, % at 10 µM | 2.1% of 190,000 active; in the data active means inhibition above about 58%; tested in S. cerevisiae
# ROMK primary = ROMK potassium channel modulators, primary screen, cell-based, thallium flux, MLSMR library; 2% of 130,000 active; ATP-sensitive inward rectifier potassium channel 1 (Homo sapiens), P48048; B-score at 10 µM; Tet-inducible ROMK, thallium flux fluorescence; actives lie on both sides;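 active means signal ratio slope over the read window, or its plate-corrected B-score, at least 3 SD from the plate mean, either direction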;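 further: B-score of the F/F0 ratio slope over 7 to 12 s after thallium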
# Target sequence (P48048 whole entry, looked up): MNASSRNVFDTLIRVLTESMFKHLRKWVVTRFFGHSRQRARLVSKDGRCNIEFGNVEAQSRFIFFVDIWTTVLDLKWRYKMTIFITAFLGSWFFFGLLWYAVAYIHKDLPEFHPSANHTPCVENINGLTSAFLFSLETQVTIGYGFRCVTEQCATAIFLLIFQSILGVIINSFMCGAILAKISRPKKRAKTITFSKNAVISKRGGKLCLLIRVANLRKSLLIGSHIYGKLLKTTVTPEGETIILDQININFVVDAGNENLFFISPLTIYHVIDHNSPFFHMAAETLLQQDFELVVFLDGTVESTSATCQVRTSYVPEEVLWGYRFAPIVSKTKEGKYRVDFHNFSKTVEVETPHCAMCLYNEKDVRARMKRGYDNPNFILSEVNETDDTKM
# Numbers without * were called inactive; i = inactive; . = no result shown.
SMILES,Calpain2 inh,Lmaj promast,Cl transport mod,WT yeast gro inh,ROMK primary
CC1=CC=CC2=NC(=O)CC(C)(C(=O)N(CC(=O)NC3CCCC3)c3ccccc3C)N12 (stereo not drawn),i,80.3*,0.0063,7.7,.
CC(C)c1cccc(OCCCCN(C)C)c1,-15.8,85.5*,0.187,1.8,-0.00137
Cc1noc(C)c1S(=O)(=O)N1CCCC(C(=O)c2cccc(OC(C)C)c2)C1 (stereo not drawn),-0.1,55.7*,0.512,17.5,-0.406
CC(C)(C)C(=O)N=C1SC2CS(=O)(=O)CC2N1c1ccc2c(c1)OCO2 (stereo not drawn),-11.3,16.0,-0.178,1.0,-0.11
Cc1ccc(C(C(=O)NC(C)(C)C)N(CC2CCCO2)C(=O)Cn2nnc(-c3ccc(C)o3)n2)cc1 (stereo not drawn),-18.1,53.9*,-0.562,3.4,.
CC1CCCCN1C(=O)CN1CCC(c2nc3ccc(Cl)cc3[nH]2)CC1 (stereo not drawn),-16.6,2.6,0.202,-3.0,-1.52
CC[n+]1c(/C=C/c2c[nH]c3ccccc23)ccc2cc(C)ccc21,47.6,100.4*,i,76.5*,.
Oc1ccc(Br)cc1-c1nc2cnccn2c1NC1CCCC1,.,3.9,1.13,38.3,-1.23
COc1ccc(N(C(=O)c2cnsn2)C(C(=O)NC2CCCCC2)c2ccncc2)cc1 (stereo not drawn),-7.2,57.8*,-0.214,-22.6,0.557
O=C(COc1ccccc1)NCC(=O)N/N=C/c1ccco1,-0.1,56.0*,-0.749,-18.6,.
CC(=O)Nc1ccc(N(C(=O)CNC(=O)c2ccco2)C(C(=O)NCc2ccco2)c2ccccc2F)cc1 (stereo not drawn),22.3,-7.5,0.101,-6.7,-0.129
CCc1ccc(C(=O)NC(C(=O)NCC2CCCO2)C(C)C)cc1 (stereo not drawn),-0.5,1.4,0.649,-6.5,1.15
COc1ccc(N2CCN(C(=O)CCCSc3nc4ccccc4[nH]3)CC2)cc1,-0.1,3.1,-1.06,.,.
Cc1ccc(SCCC(=O)Nc2ccc(Br)c(C)c2)cc1,34.7,0.5,-0.769,42.2,.
COc1ccc(C2=Nn3c([n+](C)c4ccccc43)SC2)cc1,21.9,100.1*,1.55,35.8,.
O=C1c2ccsc2SCCN1Cc1ccccc1,4.8,-6.3,-0.911,1.6,0.138
O=C(NNC(=O)c1cc(-c2ccc(Cl)c(Cl)c2)nc2ccccc12)Nc1ccccc1,-57.7,61.0*,0.0349,-7.1,-0.038
O=C(NC1CCCCC1)N(Cc1cc2cc3c(cc2[nH]c1=O)OCCO3)C1CCCCC1,-261.0,68.8*,.,10.0,-0.0595
CCCCOc1ccc(CONS(=O)(=O)c2ccc(NC(C)=O)cc2)cc1Cl,50.1*,13.6,-0.223,73.9*,.
Cc1nc2nc3c(cn2n1)C(=O)CC(C)(C)C3,-14.2,-3.1,0.411,-3.8,.
CC(C)c1ccc(NC(=O)N2CCCC2C(=O)Nc2ccc(-n3cnnn3)cc2)cc1 (stereo not drawn),20.1,65.6*,0.599,-0.4,-0.169
COc1ccc(Oc2ccc(/C=C/C(=O)c3cccc(OC)c3)cc2[N+](=O)[O-])cc1,-20.6,100.3*,1.38,-23.3,0.113
O=C(c1ccco1)N1CCN(C(=O)c2ccc(COc3ccc4c(c3)CCC4)o2)CC1,-12.9,82.6*,-0.848,19.6,.
CCNC(=S)N1CCc2cc(OC)c(OC)cc2C1COc1ccc(OC)cc1 (stereo not drawn),-14.2,68.1*,-1.18,-5.1,0.887
S=c1nc(C2CC2)[nH]c2ccccc12,-10.4,-7.3,32.3*,4.4,.
SMILES,Calpain2 inh,Lmaj promast,Cl transport mod,WT yeast gro inh,ROMK primary
COc1ccc2[nH]c(=O)c(CN(CCO)C(=O)c3ccccc3F)cc2c1,-41.0,-2.8,-0.862,14.7,.
Cc1ccc(-c2nnc(N3CCC(C)CC3)c3ccccc23)cc1,7.6,31.9,-0.913,57.7,-1.06
COc1ccc(CC(=O)Nc2ccc3c(C)cc(=O)oc3c2)cc1OC,-55.4,63.9*,0.0639,-8.0,.
Cc1onc(-c2c(Cl)cccc2Cl)c1NC(=O)NN(C)c1ccc([N+](=O)[O-])cn1,3.4,.,0.136,.,1.76
C=CCNC(=O)/C(C#N)=C/c1cn(-c2ccccc2)nc1-c1cccs1,-264.2,6.9,0.833,0.7,-0.288
CCc1cccc2[nH]c3cc([N+](=O)[O-])ccc3c12,-31.7,.,0.129,.,.
NC(=O)c1cccc2ccccc12,-8.1,.,0.146,.,.
CC(=O)Oc1ccc2occ(/C=N/c3cc(=O)[nH]c(=S)[nH]3)c(=O)c2c1,20.2,.,-2.41,.,.
COc1cccc(-c2nnc(NC(=O)c3ccc(S(=O)(=O)N4CC(C)OC(C)C4)cc3)o2)c1 (stereo not drawn),i,99.3*,1.33,-1.3,.
O=S(=O)(NCC(c1ccco1)N1CCN(c2ccc(F)cc2)CC1)c1ccc(F)cc1 (stereo not drawn),43.9,75.4*,-0.037,-5.0,-0.0366
N#C/C(=C/c1ccc(CNC(=O)C(=O)Nc2cc(Cl)cc(Cl)c2)o1)C(=O)NCc1cccnc1,-38.2,-4.9,-0.027,-1.0,.

# Screening data deposited in PubChem by several laboratories.
